Among the test systems are NCI-H23 lung; NCI-H226 lung; NCI-H322M lung; HOP-62 NSCLC; NCI-H460 lung; HOP-92 NSCLC; NCI-H522 lung; A549/ATCC NSCLC; 786-0 renal; COLO 205 colon; DU-145 prostate; K-562 leukemia; MALME-3M melanoma; MDA-MB-231 breast; RXF 393 renal; SF-268 CNS; SF-295 CNS; SF-539 CNS; UACC-257 melanoma; M14 melanoma.
Common to all, as to experiment: NCI-60 one-dose screen, 48 h (100 = growth as untreated, 0 = no growth, -100 = all killed)
What all share (details): 10 µM unless noted

Compounds without any hit were thinned out: in the full panel of roughly 83,000, 20% have a hit.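 Activity criterion: percent growth below 10, measured after cells in 96-well plates were exposed to a single compound concentration for 48 hours.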 Unmarked numbers belong to inactive results. Calls of active or inactive are those of the source.

Among the data in PubChem BioAssay (NCI) are growth values, retold here.

Take `CC(=O)c1cc(O)ccc1O`: the growth with NCI-H23 lung was 92.9%; in the assay on NCI-H226 lung, 98%; in the assay with NCI-H322M lung, 97.4%; in the assay with HOP-62 NSCLC, 89.3%; with NCI-H460 lung it was 108%; in the assay on HOP-92 NSCLC, 58.9%. Also, the growth with NCI-H522 lung is 100%; with A549/ATCC NSCLC, 103%; in the assay on 786-0 renal, 94.5%; with COLO 205 colon, 123%; in the assay with DU-145 prostate, 114%; in the assay with K-562 leukemia, 91.7%. The growth with MALME-3M melanoma is 111%; in the assay with MDA-MB-231 breast it was 96.6%; in the assay with RXF 393 renal it was 88.8%; in the assay on SF-268 CNS, 109%; in the assay on SF-295 CNS, 104%; in the assay with SF-539 CNS it was 92.5%. Moreover, the growth with UACC-257 melanoma is 104%; with M14 melanoma it was 101%.
Consider `Cc1c(Cl)cccc1NC(=S)NC(=O)c1ccccc1`, for which the growth in the assay with NCI-H23 lung was 85.5%; with NCI-H226 lung, 90.8%; with NCI-H322M lung, 97.4%; in the assay on HOP-62 NSCLC, 110%; in the assay with NCI-H460 lung, 103%; with HOP-92 NSCLC, 71.8%. The growth with NCI-H522 lung was 59%; in the assay on A549/ATCC NSCLC it was 75%; with 786-0 renal, 120%; in the assay with COLO 205 colon it was 109%; with DU-145 prostate, 111%; with K-562 leukemia, 79.7%. In addition, the growth in the assay on MALME-3M melanoma is 89.4%; in the assay on MDA-MB-231 breast, 90.2%; with RXF 393 renal, 85.5%; in the assay on SF-268 CNS it was 109%; with SF-295 CNS, 85.1%; in the assay on SF-539 CNS it was 100%. Also, the growth in the assay with UACC-257 melanoma was 88.9%; in the assay with M14 melanoma, 115%.
Turning to `CCNc1ccc2ccccc2c1N=Nc1ccc(N=Nc2ccccc2)cc1`, the growth with NCI-H23 lung was 99.4%; in the assay on NCI-H226 lung, 83.6%; in the assay on NCI-H322M lung it was 101%; in the assay with HOP-62 NSCLC it was 102%; in the assay with NCI-H460 lung, 84.7%; in the assay on HOP-92 NSCLC, 98.1%. Besides, the growth with NCI-H522 lung is 90.2%; with A549/ATCC NSCLC, 102%; in the assay with 786-0 renal, 108%; in the assay on COLO 205 colon, 100%; in the assay with DU-145 prostate, 121%; in the assay on K-562 leukemia, 125%. For the same compound, the growth is 128% in the assay on MALME-3M melanoma; 93.4% with MDA-MB-231 breast; 118% with RXF 393 renal; 117% in the assay on SF-268 CNS; 107% with SF-295 CNS; 104% with SF-539 CNS. In addition, the values for the growth with UACC-257 melanoma and in the assay on M14 melanoma were 123% and 104%, respectively.
Regarding `CCC(/C=C\C(C)=O)CC`, the growth is 101% with NCI-H23 lung; 107% with NCI-H226 lung; 99% in the assay with NCI-H322M lung; 94.9% in the assay on HOP-62 NSCLC; 100% in the assay with NCI-H460 lung; 102% in the assay with HOP-92 NSCLC. Moreover, the growth with NCI-H522 lung was 106%; in the assay with A549/ATCC NSCLC, 104%; with 786-0 renal, 101%; with COLO 205 colon, 107%; in the assay with DU-145 prostate, 111%; in the assay on K-562 leukemia, 113%. The growth with MALME-3M melanoma was 98.4%; in the assay with MDA-MB-231 breast it was 103%; in the assay on RXF 393 renal, 97.8%; in the assay on SF-268 CNS, 106%; with SF-295 CNS, 104%; in the assay with SF-539 CNS, 100%. The growth is 94.8% in the assay with UACC-257 melanoma and 104% in the assay on M14 melanoma.
Take `O=C1C=C[C@H](O)[C@@]2(CO)O[C@@H]12`: the growth with NCI-H23 lung is 93.1%; with NCI-H226 lung, 71.3%; with NCI-H322M lung, 114%; in the assay with HOP-62 NSCLC, 126%; in the assay with NCI-H460 lung it was 121%; in the assay on HOP-92 NSCLC it was 64.6%. For the same compound, the growth in the assay with NCI-H522 lung is -60.6% (active); in the assay with A549/ATCC NSCLC, 144%; in the assay with 786-0 renal, 102%; in the assay with COLO 205 colon it was 3.59% (active); in the assay with DU-145 prostate, 95.6%; in the assay with K-562 leukemia, 4.07% (active). For the same compound, the growth is 77.7% with MALME-3M melanoma; 105% with MDA-MB-231 breast; 23.1% in the assay with RXF 393 renal; 100% in the assay on SF-268 CNS; 109% with SF-295 CNS; 70.1% in the assay with SF-539 CNS. The growth in the assay with UACC-257 melanoma was 108%; in the assay on M14 melanoma it was 85.9%.
Take `O=C(Oc1ccccc1Cl)c1ccc(Cl)cc1Cl`: the growth is 101% in the assay on NCI-H23 lung; 102% with NCI-H226 lung; 107% in the assay with NCI-H322M lung; 87.9% in the assay with HOP-62 NSCLC; 102% in the assay with NCI-H460 lung; 103% with HOP-92 NSCLC. Also, the growth with NCI-H522 lung was 98.8%; in the assay with A549/ATCC NSCLC, 89.3%; with 786-0 renal, 95.9%; in the assay on COLO 205 colon it was 104%; in the assay on DU-145 prostate, 110%; in the assay with K-562 leukemia it was 99.6%. Further, the growth is 103% in the assay with MALME-3M melanoma; 98.3% in the assay with MDA-MB-231 breast; 102% in the assay on RXF 393 renal; 105% in the assay with SF-268 CNS; 95.1% with SF-295 CNS; 95.6% with SF-539 CNS. Also, the growth with UACC-257 melanoma was 94.3%; in the assay with M14 melanoma, 98.1%.
Take `CCC(C)C1CCC(O)CC1` (stereo not given): the growth with NCI-H23 lung was 96.3%; in the assay with NCI-H226 lung, 101%; in the assay on NCI-H322M lung, 100%; in the assay with HOP-62 NSCLC, 110%; with NCI-H460 lung it was 108%; with HOP-92 NSCLC, 102%. Further, the growth was 101% in the assay with NCI-H522 lung; 103% in the assay on A549/ATCC NSCLC; 100% in the assay on 786-0 renal; 112% with COLO 205 colon; 101% in the assay with DU-145 prostate; 99.2% in the assay with K-562 leukemia. Besides, the growth was 32.8% in the assay with MALME-3M melanoma; 112% with MDA-MB-231 breast; 108% in the assay on RXF 393 renal; 99.3% in the assay on SF-268 CNS; 105% in the assay on SF-295 CNS; 94.8% in the assay on SF-539 CNS. Besides, the growth in the assay with UACC-257 melanoma is 103%; with M14 melanoma it was 99%.
For the compound `CC(=O)c1cccc(NS(=O)(=O)c2ccc(C)cc2)c1`, the growth in the assay with NCI-H23 lung is 83.9%; in the assay with NCI-H226 lung, 91%; with NCI-H322M lung, 103%; in the assay with HOP-62 NSCLC, 89.9%; in the assay on NCI-H460 lung, 102%; in the assay on HOP-92 NSCLC, 74.4%. In addition, the growth with NCI-H522 lung is 64.4%; in the assay on A549/ATCC NSCLC it was 100%; in the assay with 786-0 renal it was 89.5%; in the assay on COLO 205 colon it was 117%; in the assay on DU-145 prostate, 95.1%; with K-562 leukemia it was 27.4%. Besides, the growth in the assay on MALME-3M melanoma was 96.9%; with MDA-MB-231 breast, 83.7%; in the assay on RXF 393 renal, 96.3%; with SF-268 CNS, 89.3%; with SF-295 CNS it was 87.6%; with SF-539 CNS it was 74.6%. Also, the values for the growth in the assay on UACC-257 melanoma and with M14 melanoma were 86.6% and 60.6%, respectively.
On to `CC(C)C1CCC(C)C(O)C1` (stereo not given), for which the growth is 110% with NCI-H23 lung; 102% with NCI-H226 lung; 105% in the assay on NCI-H322M lung; 95.3% in the assay with HOP-62 NSCLC; 108% in the assay on NCI-H460 lung; 102% with HOP-92 NSCLC. Also, the growth is 92.8% in the assay on NCI-H522 lung; 88.7% in the assay with A549/ATCC NSCLC; 105% in the assay with 786-0 renal; 111% with COLO 205 colon; 106% with DU-145 prostate; 103% in the assay with K-562 leukemia. The growth with MALME-3M melanoma is 109%; in the assay with MDA-MB-231 breast, 93.9%; in the assay with RXF 393 renal, 108%; with SF-268 CNS it was 100%; in the assay on SF-295 CNS, 100%; in the assay on SF-539 CNS, 100%. For the same compound, the figures for the growth in the assay on UACC-257 melanoma and with M14 melanoma were 85.6% and 101%, respectively.
